Source: PubChem (National Center for Advancing Translational Sciences (NCATS))
NPC1 promoter act = activates the NPC1 promoter. Huh7 NPC1 promoter luciferase reporter, 24 h. Potency, µM (highest dose often 9.22 µM), for inactives: top-dose activation, usual class: activators. actives 2.4% (n = 320,000). AID 485313; further: % of control where 0% means no effect; nearly all actives have a fitted effect of over 60% in size
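Stable NPC1-promoter luciferase Huh7 line; cpd (DMSO) 24 h, 37 °C, 5% CO2; Amplite luciferase reagent 10 min RT; luminescence readout. qHTS format.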
Rab9 prom act = activates the Rab9 promoter | Huh7 Rab9 promoter-luciferase reporter, luminescence, 24 h | Potency, µM (series often up to 9.22 µM), for inactives: at the highest dose activation, negative = inhibition, actives largely listed as activators | actives 2.8% (n = 320,000); further: % of control where 0% means no effect; nearly all actives have a fitted effect of over 60% in size
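Huh7 reporter line, Rab9 promoter upstream of luciferase. Compound exposure 24 h at 37 °C in reduced-serum medium with 10% FBS. Read-out: luminescence.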
SMN2 splice enh = SMN2 splice variant enhancement. HEK293 SMN2-luciferase splicing reporter, luminescence, 30-36 h. Potency, µM (doses to about 46.1 µM), for inactives: top-dose activity change, positive = activation, most hits filed as activators. actives 2.8% (n = 210,000); further: % of control where 0% means no effect; nearly all actives have a fitted effect of over 55% in size
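qHTS luciferase splicing reporter: luminescence rises when SMN2 exon 7 is included in transfected HEK293 cells. Compound exposure lasted 30-36 h at 37C, with 4.5 mM final sodium butyrate as control, followed by a ONE-Glo read.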
p53 reactivation = mutant p53 re-activation in reporter cells; H1299 p53-A138V BP100-luciferase reporter, luminescence, 24 h; Potency, µM (doses to about 92.2 µM), for the others: at the top dose activity change, positive = activation, hits mostly activators; actives 0.063% (n = 320,000); AID 504706; further: % of control where 0% means no effect; nearly all actives have a fitted effect of over 45% in size
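H1299 (p53-null), stable ts p53-A138V + BP100-Luc; 1000 cells/well, Opti-MEM/10% FBS; cpd 4 pt, 1:5; 24 h, 37 deg C, 5% CO2; detection reagent 10 min RT; luminescence.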
FLuc counter = counter-screen for miR-21 project: firefly luciferase inhibitors or activators; P08659; purified FLuc, Km substrates, luminescence inhibition; Potency, µM (top dose mostly 57.5 µM), for inactives: at the highest dose activity change, negative = inhibition, actives largely listed as inhibitors; actives 6.9% (n = 360,000);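 further: plate controls were vehicle for no effect and reference inhibitor for full effect; nearly all actives have a fitted effect of over 55% in size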
Target sequence (P08659 whole entry, looked up): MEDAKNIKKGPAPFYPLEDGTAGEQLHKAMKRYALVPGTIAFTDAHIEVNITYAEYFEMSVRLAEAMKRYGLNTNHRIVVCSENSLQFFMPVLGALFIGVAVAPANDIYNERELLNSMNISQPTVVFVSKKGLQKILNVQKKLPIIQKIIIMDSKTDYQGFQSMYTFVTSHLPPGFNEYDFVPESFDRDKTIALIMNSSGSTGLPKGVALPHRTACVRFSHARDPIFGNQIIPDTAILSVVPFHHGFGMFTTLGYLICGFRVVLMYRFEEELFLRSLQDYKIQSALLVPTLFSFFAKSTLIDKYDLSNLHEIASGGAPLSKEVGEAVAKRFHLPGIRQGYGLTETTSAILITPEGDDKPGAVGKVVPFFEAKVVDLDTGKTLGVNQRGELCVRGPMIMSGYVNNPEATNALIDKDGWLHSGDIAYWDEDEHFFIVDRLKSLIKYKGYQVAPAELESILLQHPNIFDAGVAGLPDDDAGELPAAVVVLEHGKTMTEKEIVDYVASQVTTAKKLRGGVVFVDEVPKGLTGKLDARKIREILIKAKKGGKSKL
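Biochemical qHTS of compounds, final roughly 60 µM downward over six points, against 10 nM purified firefly luciferase using Km concentrations of substrates (10 uM D-luciferin, 10 uM ATP) in Tris acetate pH 7.5 buffer; luminescence output.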
ELG1 genotoxic = inducers of genotoxicity in HEK293T ELG1-luciferase cells. Potency, µM (doses to about 46 µM), for the others: at the highest dose activity change, positive = activation, actives largely listed as activators. HEK293T ELG1-luciferase reporter, luminescence, 16 h. actives 1.3% (n = 330,000); further: % of control where 0% means no effect; nearly all actives have a fitted effect of over 60% in size
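HEK293T cells expressing luciferase-tagged ELG1 were treated with compound or DMSO for 16 hr at 37°C. Luciferase activity was then read after 30 min with ONE-Glo at room temperature; rising signal flags genetic stress.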
* hit, by the source's call; ? = inconclusive; . = no result given; [ ] = another dose, or the depositor's remark. Rows were chosen to be rich in hits. Some 7.4% of all compounds tested hit in one or more screens of this group. The call rests on the fitted dose curve; in most records, active means well fitted curve in the direction sought with a large enough effect; inconclusive means small, poorly fitted or top-dose-only effect, or another doubt; inactive means no such curve, though single readings can be large; an effect the other way counts as inactive or inconclusive. Potency means the concentration at half of the fitted maximal effect.

SMILES	NPC1 promoter act	Rab9 prom act	SMN2 splice enh	p53 reactivation	FLuc counter	ELG1 genotoxic
O=C(NCc1ccccc1Cl)c1cc2ccccc2o1	.	.	4%	.	?	.
CN(CC(=O)Nc1ccc(Cl)c(C(F)(F)F)c1)C(=O)COC(=O)C1CC2CCCC(C1)C2=O (stereo not given)	.	.	.	4%	.	2%
COc1cc(N=Nc2c(O)c3ccccc3[nH]c2=O)c(OC)cc1N=Nc1ccccc1	3%	-1%	.	-2%	15µM*	-4%
CN(Cc1cn(-c2ccccc2)nc1-c1ccc(F)cc1)C(=O)CCC(=O)O	-2%	-3%	14%	1%	12µM*	4%
Cc1ccnc(NC(=O)COc2ccc3oc4c(c3c2)CCCC4)c1	17%	5%	-21%	16%	4.3µM*	?
Cc1ncc(CO)c(/C=N/NC(=S)Nc2ccc(C(C)C)cc2)c1O	-7%	1%	.	4%	13µM*	-2%
CCOc1ccc(/C=C/C2=NNC(=O)CC2)cc1	?	?	11µM*	3%	15µM*	18µM*
Cc1ccc(C)c(NC(=O)c2ccccc2O)c1	4%	?	-3%	?	17µM*	-12%
Cc1nnc(NC(=O)CSc2nccn2-c2cccc(Cl)c2)s1	.	.	.	.	-7%	.
Cc1ccc(C(=O)NNC(=O)c2ccco2)cc1	?	?	13µM*	?	17µM*	?
Cc1ccnc(N(C(=O)c2cccs2)C(=O)c2cccs2)c1	2.5µM*	3.5µM*	13µM*	?	19µM*	2.1µM*
COc1cccc2cc(C(=O)NCc3ccc(Cl)cc3)c(=N)oc12	-8%	0%	.	-1%	?	-7%
CCc1cc2c(=O)[nH]c(-c3ccccn3)nc2s1	4.5µM*	?	10µM*	?	6µM*	?
CN(C)S(=O)(=O)c1ccc(C(=O)NCc2nnc(SCC(=O)c3ccccc3)o2)cc1	-8%	7%	.	-16%	-2%	-10%
COC(=O)C1=C(C)NC(C)=C(C(=O)OC)C1/C=C/c1ccccc1	-2%	-1%	26%	-13%	1%	16µM*
CCOc1ccc(-c2cc(CCCC(=O)NCCCOC)no2)cc1	-2%	8%	17%	-10%	12µM*	0%
Cc1ccc(NC(=O)CCCCCN2C(=O)[C@@H]3Cc4ccccc4CN3C2=O)c(Cl)c1	-5%	-3%	.	-3%	-10%	-13%
O=C(Oc1ccccc1Cl)c1ccc2c(=O)n3c(nc2c1)CCC3	-5%	0%	.	-1%	17µM*	?
COc1ccccc1NC(=O)Nc1cc(F)ccc1F	11%	2%	6%	6%	24µM*	3%
CC(=O)Oc1cc(C(F)(F)F)ccc1C(=O)O	.	.	-5%[20.6 µM]	.	.	.
O=C1/C(=C/c2ccco2)CCC1C1CCCC1 (stereo not given)	0%	-1%	-9%	?	8.5µM*	23µM*
O=C(Nc1ccc(Br)c(Cl)c1)c1ccco1	?	3.5µM*	?	?	21µM*	21µM*
COc1ccc2cc(C#N)c(SCC(=O)N3CCCC3)nc2c1	-1%	0%	19%	26%	-5%	?
O=C(CN1C(=O)NC2(CCCCC2)C1=O)N1CCOCC1	-3%	-5%	.	5%	-1%	0%
O=C(Nc1ccc2c(c1)oc1ccccc12)N1CCOCC1	3.5µM*	3.5µM*	?	?	12µM*	?
SMILES	NPC1 promoter act	Rab9 prom act	SMN2 splice enh	p53 reactivation	FLuc counter	ELG1 genotoxic
Clc1cccc(OCc2nc(-c3ccncc3)no2)c1	7%	23%	15%	15%	-19%	11%
O=C(NCC1CCCO1)c1ccccc1-c1nc(-c2ccccc2F)no1 (stereo not given)	3%	-3%	.	9%	?	1%
Cc1cccc(N(CC(O)Cn2c3ccccc3c3ccccc32)S(=O)(=O)c2ccc(F)cc2)c1 (stereo not given)	.	.	-92%	.	-2%	.
C/C(=N\Nc1ncc(Cl)cc1Cl)c1ccccn1	0%	-13%	-88%	-4%	0.17µM*	?
O=C(c1cccc(F)c1)N1CCC2(CC1)CCN(c1cccc(-c3ccccc3)c1)CC2	.	.	-51%	.	.	.
CCn1ncc(Cl)c1C(=O)Nc1ccc2c(c1)CCC2	13%	26%	.	0%	?	?
O=C(Nc1ccc(CN2CCS(=O)(=O)CC2)cc1)c1ccccc1	-1%	0%	.	-2%	-10%	0%
Cc1ccc(S(=O)(=O)N2CCOCC2)cc1NC(=O)COc1ccc(-c2nnco2)cc1	-4%	0%	-13%	1%	-12%	-11%
N/C(Cc1cccc2ccccc12)=N\OC(=O)c1cccs1	-1%	8%	-1%	-3%	-4%	-1%
CCCCOc1ccc(-c2nnn(CCC(=O)N3CCOCC3)n2)cc1	?	?	-20%	5%	12µM*	?
CCCOc1ccc(-c2nnn(CC(=O)N3CCCC(C)C3)n2)cc1 (stereo not given)	-2%	-2%	.	4%	15µM*	0%
CCOC(=O)Cc1csc(N/N=C/c2ccccc2)n1	29%	20%	3%	-11%	15µM*	9%
COc1ccc(CCNC(=O)CSc2ccc(-c3ccccc3)nn2)cc1	-3%	-3%	-1%	-9%	3%	1%
CCc1cc(C(=O)NCc2ccccc2)no1	.	.	18%	.	-17%	.
Fc1ccc(OCc2nc3ccccc3s2)cc1	1.4µM*	3.2µM*	11µM*	21%	2.4µM*	2.3µM*
Cc1nc2ccc(NC(=O)Cc3c(F)cccc3Cl)cc2s1	2.8µM*	2.5µM*	.	16%	4.8µM*	?
Cc1nonc1C(=O)N/N=C/c1ccncc1	-1%	-13%	-5%	18%	?	1%
CCOC(=O)Cc1c(C)nc2cc(-c3ccc(Cl)cc3)[nH]n2c1=O	3%	14%	13%	20%	?	?
Cc1cc(C)c(C)c(S(=O)(=O)N(C)C2CCN(C)CC2)c1C	-6%	-6%	.	-1%	0%	-5%
CCOC(=O)c1ccc(N2C(=O)c3[nH]nc(-c4ccc(OCC)cc4)c3C2c2cccs2)cc1 (stereo not given)	.	.	-9%	.	-6%	.
